# This is part of a sample that, as a whole, favours compounds with a hit. Of some 83,000 tested, about 20% had one in any assay.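 Compound tested at a single concentration for 48 hours in 96-well plates; a percent growth value below 10 was scored as active.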 Values without a mark were called inactive. The source made the active and inactive calls.
# System: NCI-H322M lung
# Test: NCI-60 one-dose screen, 48 h (100 = growth as untreated, 0 = no growth, -100 = all killed)
# Conditions: 10 µM unless noted
# Experimental: Growth inhibition of the NCI-H322M human Non-Small Cell Lung tumor cell line is measured as a screen for anti-cancer activity. Cells are grown in 96 well plates and exposed to the test compound for 48 hours. Compounds are tested at a single concentration, which is 10^-5 M for most compounds. The reported endpoint is percent growth (GI% or GIPRCNT), where numbers from 0 - 100% represent growth inhibition, and numbers from -100% - 0 represent cell death. For example, a value of 40 represents 60% growth inhibition. A value of 0 means no net growth occurred over the course of the experiment. A value of -40 indicates 40% of cells at the beginning of the experiment died by the end of the experiment. A value of -100 means all cells are dead at the end of the experiment.
# NCI-60 Human Tumor Cell Lines Screen was performed using the standard one-dose NCI protocol, which is described in more detail at https://dtp.cancer.gov/discovery_development/nci-60/default.htm.
# Compounds with GIPRCNT values below 10 were considered active. Activity score was based on GIPRCNT using the following formula: […]
# Score is 0 for GIPRCNT values of 100 or above, 50 for GIPRCNT values of 0, and 100 for GIPRCNT values of -100.
row,SMILES,growth
1,COc1ccc(C(=O)c2sc3nc(-c4ccccc4OC)ccc3c2N)cc1OC,87.2%
2,COc1cnc2c(c1)C(=O)c1c-2n(CCCN2CCNCC2)c(=O)c2cc([N+](=O)[O-])ccc12,-72.2% (active)
3,Cc1cc(OCc2ccc(C(F)(F)F)cc2)c2c(c1)C(=O)C=C(NCCN1CCCC1)C2=O,80.9%
4,O=C(Cn1cc(CN2C(=O)c3ccccc3S2(=O)=O)nn1)Nc1ccc([N+](=O)[O-])cc1Cl,94.5%
5,COc1ccc(S(=O)(=O)NCCNc2nccc(-c3c(-c4cccc([N+](=O)[O-])c4)nc4sccn34)n2)cc1,97.5%
6,O=C(O)c1ccc(=O)[nH]n1,117%
7,Oc1ccc(Nc2nccc(-c3ccc4ccccc4c3)n2)cc1,44.4%
8,CCNS(=O)(=O)c1ncnc2nc[nH]c12,111%
9,O=C(/C=C\c1cccc([N+](=O)[O-])c1)c1ccccc1,96.1%
10,O=[N+]([O-])c1cccc(-c2nc3sccn3c2-c2ccnc(NCCCNS(=O)(=O)c3ccc(Br)cc3)n2)c1,76.1%
11,CCCCNP1(NCCCC)=NP(NCCCC)(NCCCC)=NP(NCCCC)(NCCCC)=NP(NCCCC)(NCCCC)=N1,9.1% (active)
12,O=C1C=CC(=O)N1c1ccc(Cc2ccc(N3C(=O)C=CC3=O)cc2)cc1,100%
13,C=C1C(=O)O[C@H]2[C@H]1CC/C(Cn1cc(Cn3ccc4ccccc43)nn1)=C\CC[C@@]1(C)O[C@@H]21,79.7%
14,Cc1cc(=O)oc2cc(Oc3nc(-c4ccc(Cl)cc4)cn4c(-c5ccc(Cl)cc5)cnc34)ccc12,95.9%
15,COc1nc2c(cc1S(=O)(=O)c1ccccc1)CCc1c-2cnn1Cc1ccccc1,60.1%
16,COC1=CC(=O)C(OC)=C(OC)C1=O,94.2%
17,Nc1c(C(=O)Nc2ccccc2)sc2nc3c(cc12)CN(CCc1ccccc1)CC3,94.2%
18,CN1CCCCC1CCN1c2ccccc2Sc2ccc(Cl)cc21 (stereo not given),59%
19,CN1CCN(Cc2ccc(NC(=O)c3[nH]ncc3Nc3ncnc4c3CCC4)cc2)CC1,16.5%
20,O=C(O)C(O)C(O)C(=O)O.[NH-]C1CCCCC1[NH-].[Pt+2] (stereo not given),117%

row,SMILES,growth
1,COc1ccc2nc3cc(Cl)ccc3c(N3CCN(c4nccc(Nc5ccccc5)n4)CC3)c2c1,88.3%
2,CC#Cc1nc2ccccc2c(=O)[nH]1,104%
3,CC(=O)Nc1ccc2c(c1)c(NC(C)=O)nn2C(=O)Nc1ccc(Cc2ccccc2)cc1,75.1%
4,CCOC(=O)C12CCCC1=CC(=O)CC2 (stereo not given),104%
5,CCN(CC)CCCC(C)Nc1ccnc2c(OC)cccc12 (stereo not given),141%
6,COc1ccc(-c2nc(Nc3cc(C)[nH]n3)c3ccccc3n2)cc1,78.1%
7,CC1(C)CC(=O)C(c2c(-c3ccccc3)[nH]c3[nH]c(=S)[nH]c(=O)c23)=C(O)C1,102%
8,CC[n+]1ccc2c(c1)C(=O)c1nccc3c1c-2nc1ccccc13,-16.3% (active)
9,c1ccc(-c2nc(N3CCOCC3)c3c4c(sc3n2)CCCCC4)nc1,67.3%
10,CC1=C(NCCN2CCCC2)C(=O)c2c(OCc3ccc(F)c(Cl)c3)cccc2C1=O,64.3%
11,COc1ccc(-c2cc(=O)[nH]c3c(OC)c4ccccc4c(OC)c23)cc1,41.8%
12,COc1ccc(C(=O)COc2ccc(/C=C3\Oc4ccc(Cl)cc4C3=O)cc2)cc1,96.6%
13,CN1Cc2c(cc(CN3CCCCC3)n2C)C(c2ccc(Br)cc2)C1 (stereo not given),91.5%
14,NC(=S)N/N=C/c1ccc(OCc2ccccc2)cc1,79.9%
15,Nc1cc(O)cc2cccnc12,104%
16,O=C(O)c1cccnc1Br,112%
17,COc1ccc(-c2c(C)noc2-c2ccc(O)cc2O)cc1,94%
18,CCN(CC)Cc1cc(Nc2c3ccc(Cl)cc3nc3c(C)cccc23)ccc1O,-25.6% (active)
19,O=C1/C(=C/c2ccc(Cl)c(Cl)c2)CN(C(=O)CCN2CCC(=NO)CC2)C/C1=C\c1ccc(Cl)c(Cl)c1,-78.7% (active)
20,Cc1cc(Nc2nc(-c3cccnc3)nc3ccccc23)n[nH]1,81.3%
